Drawing on article PMC7862700, “An all-to-all approach to the identification of sequence-specific readers for epigenetic DNA modifications on cytosine”, this text covers binding signal for two sequences.

Common to all, as to assay: DAPPL (digital affinity profiling via proximity ligation, sequencing); 10 mM Tris-HCl pH 7.5, 50 mM NaCl, 1 mM DTT, 4% glycerol, room temperature, 30 min; GST-TFs on glutathione beads, 16-mer random dsDNA library, 0.1% formaldehyde crosslink after washing; high values mean tight binding
Conditions in all cases: protein: recombinant; tags: N-terminal GST; dsDNA, one strand shown

The target of one assay is T1, GABPA (Homo sapiens, UniProt Q06546 1-454).
T1 sequence: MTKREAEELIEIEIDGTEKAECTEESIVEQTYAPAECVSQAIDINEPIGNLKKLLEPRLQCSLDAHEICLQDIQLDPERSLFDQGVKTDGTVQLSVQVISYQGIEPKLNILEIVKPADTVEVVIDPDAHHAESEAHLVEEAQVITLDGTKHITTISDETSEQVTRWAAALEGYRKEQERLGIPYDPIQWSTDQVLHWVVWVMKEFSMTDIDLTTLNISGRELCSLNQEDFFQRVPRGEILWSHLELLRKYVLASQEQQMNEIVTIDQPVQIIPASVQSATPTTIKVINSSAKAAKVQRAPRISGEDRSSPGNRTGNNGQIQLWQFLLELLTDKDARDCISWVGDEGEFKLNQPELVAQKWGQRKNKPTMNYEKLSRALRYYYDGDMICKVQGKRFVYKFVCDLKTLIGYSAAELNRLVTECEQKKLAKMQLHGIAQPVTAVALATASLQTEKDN
Summed up: (§1)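 Sequencing on an Illumina NextSeq500 followed washing, crosslinking with 0.1% formaldehyde, proximity ligation (BsaI/T4 ligase, 1 h, 37 °C) and PCR amplification of pools that had been incubated for 30 min at room temperature with 200 nmole of a random double-stranded 16-mer DNA library in Tris/NaCl/DTT/glycerol buffer. Each pool held DNA-barcoded human transcription factors, expressed in yeast as GST fusions and captured on glutathione beads, plus a tag-only sample. Binding signal is a hexamer's read frequency for a factor divided by its frequency in the tag-only sample.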

In another assay the target is ELF1 (Homo sapiens, UniProt P32519 1-619). Summed up: as §1
ELF1, sequence (P32519 whole entry): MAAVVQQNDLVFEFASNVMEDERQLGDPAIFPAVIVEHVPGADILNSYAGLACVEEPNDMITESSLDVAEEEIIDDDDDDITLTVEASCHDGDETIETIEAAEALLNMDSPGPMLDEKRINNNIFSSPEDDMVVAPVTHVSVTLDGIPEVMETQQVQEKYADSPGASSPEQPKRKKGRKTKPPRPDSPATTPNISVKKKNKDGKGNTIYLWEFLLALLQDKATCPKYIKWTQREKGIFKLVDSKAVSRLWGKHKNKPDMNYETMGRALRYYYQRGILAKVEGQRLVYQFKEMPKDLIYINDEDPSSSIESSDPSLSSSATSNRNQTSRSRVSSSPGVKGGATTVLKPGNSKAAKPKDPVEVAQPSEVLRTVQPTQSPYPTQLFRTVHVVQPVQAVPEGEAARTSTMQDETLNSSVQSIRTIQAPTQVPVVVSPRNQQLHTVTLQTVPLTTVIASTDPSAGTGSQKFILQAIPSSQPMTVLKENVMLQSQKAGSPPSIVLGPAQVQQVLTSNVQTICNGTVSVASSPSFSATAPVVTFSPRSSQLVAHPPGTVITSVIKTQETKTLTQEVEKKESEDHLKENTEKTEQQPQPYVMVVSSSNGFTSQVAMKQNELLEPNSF
The target in another assay is SPIB (Homo sapiens, UniProt Q01892 1-262). Summed up:
as §1

The target in a further assay is T2, ELK3 (Homo sapiens, UniProt P41970 1-407).
T2 sequence: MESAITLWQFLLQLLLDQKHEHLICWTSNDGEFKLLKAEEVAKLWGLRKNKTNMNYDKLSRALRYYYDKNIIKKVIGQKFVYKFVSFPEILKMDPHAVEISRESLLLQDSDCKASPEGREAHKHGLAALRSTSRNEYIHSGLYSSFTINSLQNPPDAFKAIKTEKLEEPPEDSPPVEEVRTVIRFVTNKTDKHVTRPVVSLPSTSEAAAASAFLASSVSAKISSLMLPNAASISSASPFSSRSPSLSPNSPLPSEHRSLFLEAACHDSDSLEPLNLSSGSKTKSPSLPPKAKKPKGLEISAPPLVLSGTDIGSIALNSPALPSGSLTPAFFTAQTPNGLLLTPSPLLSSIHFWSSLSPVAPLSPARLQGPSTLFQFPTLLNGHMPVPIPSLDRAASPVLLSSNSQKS
Summed up: as §1

The target of another assay is ETV5 (Homo sapiens, UniProt P41161 1-510). The gist of the method: as §1
ETV5, sequence (P41161 whole entry): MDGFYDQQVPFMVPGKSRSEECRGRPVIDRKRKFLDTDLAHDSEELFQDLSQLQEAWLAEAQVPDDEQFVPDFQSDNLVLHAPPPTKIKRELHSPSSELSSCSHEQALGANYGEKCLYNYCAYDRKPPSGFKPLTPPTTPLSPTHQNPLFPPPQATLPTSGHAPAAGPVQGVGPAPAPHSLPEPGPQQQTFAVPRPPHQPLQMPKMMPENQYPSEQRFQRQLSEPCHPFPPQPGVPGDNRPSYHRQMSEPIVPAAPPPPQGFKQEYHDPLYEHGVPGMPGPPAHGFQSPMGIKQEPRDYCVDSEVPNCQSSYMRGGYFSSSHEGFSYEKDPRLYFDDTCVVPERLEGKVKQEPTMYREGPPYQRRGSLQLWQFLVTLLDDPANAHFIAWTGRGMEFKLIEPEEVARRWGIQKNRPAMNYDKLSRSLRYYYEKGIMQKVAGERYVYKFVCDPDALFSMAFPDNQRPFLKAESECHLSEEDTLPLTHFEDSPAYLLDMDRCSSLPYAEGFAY
The next assay concerns the target T3, SPIC (Homo sapiens, UniProt Q8N5J4 1-248).
T3 sequence: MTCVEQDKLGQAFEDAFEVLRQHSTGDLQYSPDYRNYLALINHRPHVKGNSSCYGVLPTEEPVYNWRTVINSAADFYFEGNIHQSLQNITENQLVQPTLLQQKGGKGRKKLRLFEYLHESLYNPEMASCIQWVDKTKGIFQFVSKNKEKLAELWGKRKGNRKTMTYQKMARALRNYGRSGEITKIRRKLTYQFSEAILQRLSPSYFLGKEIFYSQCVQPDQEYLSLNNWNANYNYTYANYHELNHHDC
The gist of the method:
as §1

In the next assay the target is T4, ETV3L (Homo sapiens, UniProt Q6ZN32 1-361).
T4 sequence: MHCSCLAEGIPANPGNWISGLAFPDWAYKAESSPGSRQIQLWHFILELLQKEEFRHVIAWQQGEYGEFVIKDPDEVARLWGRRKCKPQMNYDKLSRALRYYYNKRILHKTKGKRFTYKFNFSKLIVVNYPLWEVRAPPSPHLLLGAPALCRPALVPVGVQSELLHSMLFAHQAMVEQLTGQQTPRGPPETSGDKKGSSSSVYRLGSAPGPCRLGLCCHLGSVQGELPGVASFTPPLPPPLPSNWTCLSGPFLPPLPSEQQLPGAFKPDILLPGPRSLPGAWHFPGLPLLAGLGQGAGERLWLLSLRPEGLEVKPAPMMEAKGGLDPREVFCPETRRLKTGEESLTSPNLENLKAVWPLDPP
Summed up: as §1

The next assay has as its target T5, ETV3 (Homo sapiens, UniProt P41162-2 1-143).
T5 sequence: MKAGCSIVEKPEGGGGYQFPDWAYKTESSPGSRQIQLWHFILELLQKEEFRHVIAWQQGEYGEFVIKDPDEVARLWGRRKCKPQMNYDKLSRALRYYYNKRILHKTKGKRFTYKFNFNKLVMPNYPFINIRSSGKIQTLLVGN
The gist of the method:
as §1

The next assay addresses T6, ELK1 (Homo sapiens, UniProt P19419 1-428).
T6 sequence: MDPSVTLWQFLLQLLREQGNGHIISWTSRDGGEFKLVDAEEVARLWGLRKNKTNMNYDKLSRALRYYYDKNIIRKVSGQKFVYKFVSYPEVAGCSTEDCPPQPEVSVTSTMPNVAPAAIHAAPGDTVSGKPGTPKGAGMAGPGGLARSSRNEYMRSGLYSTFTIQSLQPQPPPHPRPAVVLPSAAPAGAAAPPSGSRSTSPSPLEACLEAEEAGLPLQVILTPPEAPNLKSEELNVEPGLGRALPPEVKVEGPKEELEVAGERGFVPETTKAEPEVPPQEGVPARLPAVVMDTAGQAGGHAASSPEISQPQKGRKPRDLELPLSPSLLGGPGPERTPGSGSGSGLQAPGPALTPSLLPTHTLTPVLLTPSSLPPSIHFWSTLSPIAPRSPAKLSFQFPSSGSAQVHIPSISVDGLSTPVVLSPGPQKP
Summed up:
as §1

The next assay addresses T7, ELF3 (Homo sapiens, UniProt P78545 1-371).
T7 sequence: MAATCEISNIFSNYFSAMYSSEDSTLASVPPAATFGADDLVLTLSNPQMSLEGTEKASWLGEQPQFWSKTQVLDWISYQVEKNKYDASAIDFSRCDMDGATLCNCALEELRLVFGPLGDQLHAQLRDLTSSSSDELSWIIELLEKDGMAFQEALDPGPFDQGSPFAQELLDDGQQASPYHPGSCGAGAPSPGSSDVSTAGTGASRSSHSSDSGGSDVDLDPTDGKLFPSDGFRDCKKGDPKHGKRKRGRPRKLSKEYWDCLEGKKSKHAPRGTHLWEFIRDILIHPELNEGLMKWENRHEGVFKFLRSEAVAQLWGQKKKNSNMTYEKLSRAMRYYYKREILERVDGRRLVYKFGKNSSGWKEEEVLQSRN
Summed up:
as §1

The target in a further assay is T8, ERF (Homo sapiens, UniProt P50548 1-548).
T8 sequence: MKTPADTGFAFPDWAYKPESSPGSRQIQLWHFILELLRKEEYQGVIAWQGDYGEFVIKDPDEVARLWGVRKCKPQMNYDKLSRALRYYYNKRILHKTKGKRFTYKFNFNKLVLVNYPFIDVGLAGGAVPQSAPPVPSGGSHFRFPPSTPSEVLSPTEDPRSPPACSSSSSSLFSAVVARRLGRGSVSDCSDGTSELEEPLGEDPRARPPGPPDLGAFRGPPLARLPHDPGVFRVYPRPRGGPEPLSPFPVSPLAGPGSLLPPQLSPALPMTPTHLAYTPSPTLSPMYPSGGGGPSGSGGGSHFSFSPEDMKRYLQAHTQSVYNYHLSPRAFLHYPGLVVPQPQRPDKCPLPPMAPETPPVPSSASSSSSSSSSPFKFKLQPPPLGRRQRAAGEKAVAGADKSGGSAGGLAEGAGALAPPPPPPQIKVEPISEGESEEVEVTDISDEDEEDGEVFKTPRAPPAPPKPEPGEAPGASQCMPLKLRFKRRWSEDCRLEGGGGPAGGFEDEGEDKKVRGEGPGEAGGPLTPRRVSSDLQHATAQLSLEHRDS
Summed up:
as §1

SPIB, sequence (Q01892 whole entry): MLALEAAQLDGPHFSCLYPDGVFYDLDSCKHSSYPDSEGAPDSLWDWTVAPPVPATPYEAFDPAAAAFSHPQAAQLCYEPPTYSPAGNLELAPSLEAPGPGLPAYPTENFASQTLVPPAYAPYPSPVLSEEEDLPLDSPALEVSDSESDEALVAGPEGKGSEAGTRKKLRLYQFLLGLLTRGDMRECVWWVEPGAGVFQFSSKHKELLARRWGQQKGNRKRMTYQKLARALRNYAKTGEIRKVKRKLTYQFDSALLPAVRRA

Turning to TGGTCG, the binding signal is 1.08 fold enrichment (6-mer frequency, TF over GST control) with GABPA; 1.02 fold enrichment (6-mer frequency, TF over GST control) with ELF1; 1 fold enrichment (6-mer frequency, TF over GST control) with SPIB; 1.11 fold enrichment (6-mer frequency, TF over GST control) with ELK3; 1.06 fold enrichment (6-mer frequency, TF over GST control) in the assay with ETV5; 1.13 fold enrichment (6-mer frequency, TF over GST control) with SPIC. In addition, the binding signal with ETV3L was 1 fold enrichment (6-mer frequency, TF over GST control); with ETV3, 1 fold enrichment (6-mer frequency, TF over GST control).

On to GGCAAT, for which the binding signal was 1 fold enrichment (6-mer frequency, TF over GST control) in the assay with ELK1; 1 fold enrichment (6-mer frequency, TF over GST control) in the assay with GABPA; 1 fold enrichment (6-mer frequency, TF over GST control) in the assay with ETV5; 1.01 fold enrichment (6-mer frequency, TF over GST control) with ELF3; 1.02 fold enrichment (6-mer frequency, TF over GST control) with ERF.
